Results on eleven molecules are retold here after PubChem BioAssay (NCATS).

Molecules are shown by their SMILES. Results filed as inconclusive are left out. Activity calls are given as the source filed them. Unless noted, calls follow the shape of the dose curve; as a rule, active = well fitted curve in the direction sought with a large enough effect; inconclusive = small, poorly fitted or top-dose-only effect, or another doubt; inactive = no such curve, though single readings can be large; an effect the other way counts as inactive or inconclusive.

For experiment [1], the target named is Cytochrome P450 2D6 (Homo sapiens) (UniProt P10635). Briefly: qHTS for inhibitors of CYP2D6 against the NCATS DSHEA and TCM libraries (AID 1919972). Also: % is scaled to controls: 0 for no effect and ±100 for the full control effect. The procedure, abridged: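 CYP2D6 enzyme with pro-luciferin substrate in manufacturer buffer (typically 100 mM KPO4), preincubated 15 min RT with substances (most at 19.5 nM upward); NADPH regeneration system (1x) started 30–45 min RT reaction; P450-Glo luminescence read after 30 min; quinidine as intraplate control.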
Chain of Cytochrome P450 2D6 (Homo sapiens) (P10635 whole entry, looked up): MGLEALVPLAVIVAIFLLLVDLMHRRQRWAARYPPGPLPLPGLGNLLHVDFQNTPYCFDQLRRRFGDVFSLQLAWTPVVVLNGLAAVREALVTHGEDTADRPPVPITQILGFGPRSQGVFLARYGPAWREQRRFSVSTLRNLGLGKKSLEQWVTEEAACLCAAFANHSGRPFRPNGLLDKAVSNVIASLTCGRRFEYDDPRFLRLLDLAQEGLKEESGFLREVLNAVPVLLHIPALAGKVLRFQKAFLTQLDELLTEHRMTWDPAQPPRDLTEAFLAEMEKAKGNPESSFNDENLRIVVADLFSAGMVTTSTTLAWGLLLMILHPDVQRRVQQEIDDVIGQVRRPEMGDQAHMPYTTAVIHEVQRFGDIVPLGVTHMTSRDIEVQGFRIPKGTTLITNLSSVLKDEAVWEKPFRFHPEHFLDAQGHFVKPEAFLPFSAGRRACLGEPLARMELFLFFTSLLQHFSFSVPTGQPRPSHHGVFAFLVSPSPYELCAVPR
For orientation: In qHTS, concentration-response curves come from the screen itself.

Experiment [2] has as its target Cytochrome P450 2C9 (Homo sapiens) (UniProt P11712). Briefly: qHTS for inhibitors of CYP2C9 against the NCATS DSHEA and TCM libraries (AID 1919973). Also: potency is read from the fitted curve at half-maximal effect. The procedure, abridged:
(§1)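 Concentration-response screening with isoform-matched pro-luciferin substrates. The CYP reaction was initiated by NADPH regenerating solution and ran 30-45 min in darkness at room temperature.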

Experiment [3] can be described thus: KB-3-1 P-gp reporter qHTS against the NCATS DSHEA and TCM libraries (AID 1919975). Also: 0% is about no effect. Put shortly: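 72 h exposure of KB-3-1 cells (DMEM, 10% FBS) to DSHEA/TCM samples, concentration-response; cell viability measured as CellTiter-Glo luminescence after 30 min at room temperature.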
Experiment [4] is described as follows: qHTS Counterscreen for compound interference against the NCATS DSHEA and TCM libraries (AID 1919978). Also: % of control where 0% means no effect. As to conditions: firefly luciferase detection reagent interference, luminescence. Put shortly:
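Read-out is luminescence after 30 min at RT with luciferin detection reagent. Before that, compounds (19.5 nM to 39.8 uM final) sat 15 min at RT with 1 uM D-luciferin or 100 mM potassium phosphate buffer. PTC124 served as intraplate control.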

The nature of experiment [5]: Dual reporter qHTS for agonist of Pregnane X Receptor (hPXR) against the NCATS DSHEA and TCM libraries: Fluorescence readout (AID 1920058). Also: 0% is about no effect. Put shortly:
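Cells were plated at 2000 per well and allowed to attach for 5 h. Test substances were pinned in and incubated roughly 24 h. CellTiter-Fluor was then added and fluorescence measured after 1 h.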

For experiment [6], the target named is Nuclear receptor subfamily 1 group I member 2 (Homo sapiens) (UniProt O75469). The experiment in a line: Dual reporter qHTS for agonist of Pregnane X Receptor (hPXR) against the NCATS DSHEA and TCM libraries: Luminescence readout (AID 1920059). Also: potency is read from the fitted curve at half-maximal effect. The procedure, abridged: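 hPXR-LucHepG2 cells in phenol red-free DMEM with 5% charcoal-stripped FBS, 2000 cells/well, attached 5 h, then exposed 24 h at 37C to compounds; rifampicin as positive agonist control (2.8 nM–92 uM). Luciferase luminescence read.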
Chain of Nuclear receptor subfamily 1 group I member 2 (Homo sapiens) (O75469 whole entry, looked up): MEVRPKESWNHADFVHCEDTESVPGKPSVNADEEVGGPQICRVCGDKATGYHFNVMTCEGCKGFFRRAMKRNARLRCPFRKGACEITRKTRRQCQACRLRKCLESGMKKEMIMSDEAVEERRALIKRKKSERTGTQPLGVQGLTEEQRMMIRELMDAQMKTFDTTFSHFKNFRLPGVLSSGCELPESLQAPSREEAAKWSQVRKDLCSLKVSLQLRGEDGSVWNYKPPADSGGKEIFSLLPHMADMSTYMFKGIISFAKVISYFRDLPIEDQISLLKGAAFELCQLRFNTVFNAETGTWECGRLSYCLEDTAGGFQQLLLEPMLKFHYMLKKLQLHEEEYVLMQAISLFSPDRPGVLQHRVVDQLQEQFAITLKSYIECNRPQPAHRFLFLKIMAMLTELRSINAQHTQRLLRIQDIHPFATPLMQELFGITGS

For experiment [7] the target is unchanged. Briefly: Dual reporter qHTS for antagonist of Pregnane X Receptor (hPXR) against the NCATS DSHEA and TCM libraries: Luminescence Readout (AID 1920060). Also: 0% is about no effect. Put shortly: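 Rifampicin-stimulated (2 uM final) hPXR-luciferase HepG2 cells were treated for 24 h with DSNP/TCM substances. Viability came from CellTiter-Fluor fluorescence, reporter activity from ONE-Glo luminescence.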

Experiment [8] can be described thus: qHTS profiling for inhibitors of Plasmodium falciparum proliferation (AID 504749). Also: nearly all actives have a fitted effect of over 60% in size. Also: potency is read from the fitted curve at half-maximal effect.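 As to activity, negative = inhibition: 0% = DMSO vehicle and full inhibition = artemisinin control.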 As to conditions: P. falciparum in erythrocytes, SYBR Green DNA, 72 h, at 28.7 µM (top of the series). Put shortly:
(§2)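 Quantitative HTS: compounds pinned into medium, infected erythrocytes added (0.3% parasitemia, 2.5% hematocrit), 72 h culture at 37 C under 5% CO2. Saponin/Triton lysis with SYBR Green I, overnight RT, then fluorescence read.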

A further experiment deals with 3D7. Described as above. Conditions: P. falciparum in erythrocytes, SYBR Green DNA, 72 h; series mostly up to 28.7 µM. Put shortly:
as §2

For another experiment, the system named is 7G8. Described as above. As to conditions: P. falciparum in erythrocytes, SYBR Green DNA, 72 h; series mostly up to 28.7 µM. The procedure, abridged: as §2
In a further experiment the test system is AA1029. The description is as above. Conditions: P. falciparum in erythrocytes, SYBR Green DNA, 72 h; series mostly up to 28.7 µM. Put shortly:
as §2

A further experiment concerns AS120. The experiment is described as above. Conditions: P. falciparum in erythrocytes, SYBR Green DNA, 72 h; series mostly up to 28.7 µM. The procedure, abridged:
as §2

In a further experiment the test system is ATS189. Described as above. As to conditions: P. falciparum in erythrocytes, SYBR Green DNA, 72 h; series mostly up to 28.7 µM. Put shortly: as §2
The subject of the next experiment is ATS95. The description is as above. As to conditions: P. falciparum in erythrocytes, SYBR Green DNA, 72 h; series mostly up to 28.7 µM. Put shortly: as §2
Another experiment deals with C2A. The experiment is described as above. As to conditions: P. falciparum in erythrocytes, SYBR Green DNA, 72 h; series mostly up to 28.7 µM. Put shortly: as §2
For a further experiment, the system named is CP185. The experiment is described as above. As to conditions: P. falciparum in erythrocytes, SYBR Green DNA, 72 h; series mostly up to 28.7 µM. Put shortly:
as §2

Another experiment concerns CP191. Described as above. Conditions: P. falciparum in erythrocytes, SYBR Green DNA, 72 h; series mostly up to 28.7 µM. The procedure, abridged:
as §2

A further experiment deals with CP192. The description is as above. As to conditions: P. falciparum in erythrocytes, SYBR Green DNA, 72 h; series mostly up to 28.7 µM. Put shortly: as §2
A short description of experiment [9]: qHTS drug screen for cell cycle checkpoint inhibitors in PARPi-resistant BRCA-mutant ovarian cancer cell lines. (AID 1963452; calls by dose curve). Conditions: PEO1/OlaR viability, CellTiter-Glo luminescence, 96 h, stronger effect = lower value. Put shortly:
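PEO1, PEO4 and PEO1/OlaR ovarian cancer cells, 600 per well, exposed 96 h at 37C to a dilution series. Viability read by CellTiter-Glo luminescence, normalized to DMSO and empty wells; activity summarized as Z-AUC.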

The target in experiment [10] is Cytochrome P450 2C19 (Homo sapiens) (UniProt P33261). The experiment in a line: qHTS for inhibitors of CYP2C19 against the NCATS DSHEA and TCM libraries (AID 1919974).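 Also: luminescence from luciferin released by CYP2C19 oxidation of a pro-luciferin substrate.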 Also: potency is read from the fitted curve at half-maximal effect. Put shortly:
as §1

[11] abbreviates: measured here: PEO1 parental Z-AUC.

Chain of Cytochrome P450 2C9 (Homo sapiens) (P11712 whole entry, looked up, canonical isoform): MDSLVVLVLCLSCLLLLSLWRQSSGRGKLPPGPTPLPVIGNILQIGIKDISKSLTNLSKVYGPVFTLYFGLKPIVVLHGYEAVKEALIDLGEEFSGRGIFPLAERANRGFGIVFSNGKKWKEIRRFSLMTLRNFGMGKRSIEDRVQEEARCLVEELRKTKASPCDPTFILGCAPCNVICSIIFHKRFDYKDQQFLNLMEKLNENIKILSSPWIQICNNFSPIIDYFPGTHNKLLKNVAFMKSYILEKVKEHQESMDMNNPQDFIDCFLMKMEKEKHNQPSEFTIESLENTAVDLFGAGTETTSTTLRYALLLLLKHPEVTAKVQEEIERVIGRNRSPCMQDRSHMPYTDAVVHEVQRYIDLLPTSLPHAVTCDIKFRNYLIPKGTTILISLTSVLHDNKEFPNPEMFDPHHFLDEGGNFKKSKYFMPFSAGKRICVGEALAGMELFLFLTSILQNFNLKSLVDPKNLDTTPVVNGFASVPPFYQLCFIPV
Chain of Cytochrome P450 2C19 (Homo sapiens) (P33261 whole entry, looked up): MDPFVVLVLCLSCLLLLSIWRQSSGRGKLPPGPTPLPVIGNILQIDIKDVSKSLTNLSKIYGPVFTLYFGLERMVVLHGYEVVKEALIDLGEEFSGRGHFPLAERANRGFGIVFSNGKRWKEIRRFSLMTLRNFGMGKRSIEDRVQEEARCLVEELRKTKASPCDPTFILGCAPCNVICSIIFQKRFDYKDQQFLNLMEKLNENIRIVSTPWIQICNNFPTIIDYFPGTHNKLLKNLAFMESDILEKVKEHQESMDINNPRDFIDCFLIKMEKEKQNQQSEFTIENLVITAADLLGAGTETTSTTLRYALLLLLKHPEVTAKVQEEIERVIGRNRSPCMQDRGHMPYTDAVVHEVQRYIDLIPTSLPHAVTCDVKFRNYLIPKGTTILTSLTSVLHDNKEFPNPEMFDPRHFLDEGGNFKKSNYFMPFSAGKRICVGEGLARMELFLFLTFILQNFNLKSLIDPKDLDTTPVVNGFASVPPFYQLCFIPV

For the molecule `CC1=CCC2CC1C2(C)C` (stereo unspecified), the outcome in experiment [1], in experiment [3], in experiment [5] and in [7] was inactive. In addition, the Potency entry (in experiment [2]; in experiment [6]; in the experiment on 3D7; in the experiment on 7G8; in the experiment with AA1029; in the experiment on AS120) was “inactive” in each case. Also, the Potency result with ATS189, in the experiment on ATS95, in the experiment with C2A, with CP185, in the experiment with CP191 and in the experiment with CP192 was “inactive” throughout. Further, in experiment [4], the max response was 3.27% (inactive). Also, the activity, negative = inhibition was 10.5% (inactive) in experiment [8] (parasite line A) and 12.9% (inactive) in experiment [8] (parasite line B).
Turning to `CN(C)CCOc1ccc(/C(=C(/CCCl)c2ccccc2)c2ccccc2)cc1`, the Z-AUC in experiment [9] is 0.623 (inactive); in [9] (setting [11]), 0.97; in experiment [9] (measured here: PEO4 Z-AUC), 0.656. In addition, the activity, negative = inhibition in experiment [8] (parasite line A) was -4.58% (inactive); in experiment [8] (parasite line B), -0.289% (inactive). Moreover, the Potency entry in the experiment with 3D7, in the experiment on AA1029, in the experiment on AS120, in the experiment on ATS189, in the experiment with C2A and in the experiment on CP185 was “inactive” in each case. Moreover, the Potency result in the experiment with CP191 and with CP192 was “inactive” throughout.
Consider `CCCCC[C@H](O)/C=C/[C@H]1[C@H](O)CC(=O)[C@@H]1CCCCCCC(=O)O`, for which the Z-AUC was -0.83 (inactive) in [9], -0.667 in experiment [9] (setting [11]) and -0.531 in experiment [9] (measured here: PEO4 Z-AUC).
With `CC(C)=CCC/C(C)=C/C=C/C(C)=C/C=C/C(C)=C/C=C/C=C(C)/C=C/C=C(C)/C=C/C=C(\C)CCC=C(C)C`, the call in [1], in [3], in experiment [5] and in experiment [7] was inactive. In addition, the Potency result (in [2]; in experiment [10]; in [6]; in the experiment with AA1029; in the experiment on ATS189; in the experiment with ATS95) was “inactive” in each case. Also, the Potency result in the experiment with C2A, in the experiment on CP185 and in the experiment on CP192 was “inactive” in each case. Moreover, in experiment [4], the max response was 0.511% (inactive). Moreover, the values for the activity, negative = inhibition in experiment [8] (parasite line A) and in experiment [8] (parasite line B) were -19% (inactive) and -16% (inactive), respectively.
As for `C=C1CC[C@H](O)C/C1=C\C=C1/CCC[C@]2(C)[C@@H]([C@H](C)CCCC(C)C)CC[C@@H]12`, the Potency is 25.1 µM (active) in [2], 25.1 µM (active) in experiment [10] and 31.6 µM (active) in experiment [6]. Further, the result in experiment [3], in [5] and in experiment [7] was inactive. Besides, the max response in experiment [4] was 0.0382% (inactive).
`C=CC[N+]1([C@H]2C[C@H]3[C@@H]4CC[C@H]5C[C@H](O)[C@@H](N6CCOCC6)C[C@]5(C)[C@H]4CC[C@]3(C)[C@H]2OC(C)=O)CCCC1`: the Z-AUC is 1.19 (inactive) in experiment [9], 1.23 in experiment [9] (setting [11]) and 0.984 in experiment [9] (measured here: PEO4 Z-AUC). The Potency result in the experiment with 3D7 is “inactive”. The Potency in the experiment on AA1029 is 11.2 µM (active).
For `CC[C@H]1OC(=O)[C@H](C)[C@@H](O[C@H]2C[C@@](C)(OC)[C@@H](O)[C@H](C)O2)[C@H](C)[C@@H](O[C@@H]2O[C@H](C)C[C@H](N(C)C)[C@H]2O)[C@](C)(O)C[C@@H](C)CN(C)[C@H](C)[C@@H](O)[C@]1(C)O`, the figures for the Z-AUC in [9], in experiment [9] (setting [11]) and in experiment [9] (measured here: PEO4 Z-AUC) were 1.04 (inactive), 0.718 and 1.23, respectively. Moreover, in the experiment with 3D7, the Potency entry was “inactive”. Also, the Potency is 12.6 µM (active) in the experiment with 7G8; 4.47 µM (active) with AA1029; 5.01 µM (active) in the experiment with AS120; 12.6 µM (active) in the experiment with ATS189; 7.94 µM (active) with ATS95; 4.47 µM (active) in the experiment with C2A. The Potency with CP185 is 5.01 µM (active).
In the case of `CC(C)=CCC/C(C)=C/CC/C(C)=C/CC/C(C)=C/CC1=C(C)C(=O)c2ccccc2C1=O`, the outcome in experiment [1], in experiment [5] and in experiment [7] was inactive. Further, the Potency in [2] is 14.1 µM (active). The max response in experiment [4] was -2.14% (inactive).
Turning to `C=C1CC[C@H](O)CC1=C/C=C1\CCC[C@]2(C)[C@@H]([C@H](C)/C=C/[C@H](C)C(C)C)CC[C@@H]12`, the Potency in experiment [10] was 12.6 µM (active). Moreover, the call in [3], in experiment [5] and in [7] was inactive. Besides, in [4], the max response is -0.883% (inactive).
Take `CC[C@H](CC[C@@H](C)[C@H]1CC[C@H]2[C@@H]3CC=C4C[C@@H](O)CC[C@]4(C)[C@H]3CC[C@]12C)C(C)C`: the molecule was called inactive in [3], in experiment [5] and in experiment [7]. The max response in experiment [4] is -1.45% (inactive). The Potency entry in [6] is “inactive”. The Z-AUC in experiment [9] was 0.987 (inactive); in experiment [9] (setting [11]), 0.643; in experiment [9] (measured here: PEO4 Z-AUC), 0.776.
As for `Oc1ccc(/C=C/c2cc(O)cc(O)c2)cc1`, the molecule was classed as inactive in [1], in experiment [3], in experiment [5] and in experiment [7]. The max response in experiment [4] is -1.38% (inactive). In experiment [6], the Potency was 31.6 µM (active). For the same molecule, the Z-AUC in experiment [9] is 0.778 (inactive); in [9] (setting [11]), 1.04; in [9] (measured here: PEO4 Z-AUC), 0.679.
